# An excerpt weighted towards active compounds, which were near 7.3% of everything screened.
# NPC1 promoter act: qHTS Assay for NPC1 Promoter Activators; Huh7 NPC1 promoter luciferase reporter, 24 h; Potency, µM (highest dose often 9.22 µM), inactives show at the highest dose activation, most hits filed as activators; AID 485313, 2010; actives 2.4% (n = 320,000); note: % of control where 0% means no effect; nearly all actives have a fitted effect of over 60% in size
#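 Quantitative HTS used a cell-based reporter: Huh7 cells stably bearing the NPC1 promoter upstream of luciferase were treated with compounds for 24 h, and promoter activation was read as luminescence.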
# FLuc modulator: qHTS profiling assay for firefly luciferase inhibitor/activator using purifed enzyme and Km concentrations of substrates (counterscreen for miR-21 project) | actives 6.9% (n = 360,000) | Potency, µM (titrated, usually from 57.5 µM), for the others: at the highest dose activity change, negative = inhibition, actives largely listed as inhibitors | Luciferin 4-monooxygenase (Photinus pyralis), P08659 | purified FLuc, Km substrates, luminescence inhibition | AID 588342, 2011;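 note: plate controls were vehicle for no effect and reference inhibitor for full effect; nearly all actives have a fitted effect of over 55% in size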
# Target sequence (P08659 whole entry, looked up): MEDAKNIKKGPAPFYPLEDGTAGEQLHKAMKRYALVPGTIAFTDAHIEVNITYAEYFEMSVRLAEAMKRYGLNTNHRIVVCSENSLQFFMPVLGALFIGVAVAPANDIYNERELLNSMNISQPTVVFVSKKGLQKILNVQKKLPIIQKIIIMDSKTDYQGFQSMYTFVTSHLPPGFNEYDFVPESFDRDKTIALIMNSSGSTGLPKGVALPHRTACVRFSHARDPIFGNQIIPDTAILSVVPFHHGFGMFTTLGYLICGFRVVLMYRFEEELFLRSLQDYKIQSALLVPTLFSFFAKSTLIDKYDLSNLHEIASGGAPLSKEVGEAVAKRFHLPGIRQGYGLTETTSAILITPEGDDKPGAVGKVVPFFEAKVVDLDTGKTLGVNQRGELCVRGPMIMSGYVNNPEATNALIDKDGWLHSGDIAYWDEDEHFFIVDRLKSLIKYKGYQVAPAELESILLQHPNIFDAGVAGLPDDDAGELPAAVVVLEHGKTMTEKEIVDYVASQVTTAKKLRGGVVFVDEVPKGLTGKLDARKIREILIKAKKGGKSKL
#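 Biochemical qHTS of compounds, final roughly 60 µM downward over six points, against 10 nM purified firefly luciferase using Km concentrations of substrates (10 uM D-luciferin, 10 uM ATP) in Tris acetate pH 7.5 buffer; luminescence output.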
# ELG1 genotoxic: qHTS screen for small molecules that induce genotoxicity in human embryonic kidney (HEK293T) cells expressing luciferase-tagged ELG1; Potency, µM (series often up to 46 µM), for inactives: at the top dose activity change, positive = activation, most hits filed as activators; actives 1.3% (n = 330,000); HEK293T ELG1-luciferase reporter, luminescence, 16 h; AID 504466, 2011; note: % of control where 0% means no effect; nearly all actives have a fitted effect of over 60% in size
#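 DMSO vehicle served as control against compound-treated ELG1-luciferase HEK293T cells; exposure lasted 16 hr at 37 °C and 5% CO2, followed by ONE-Glo luminescence detection after 30 min.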
# SMN2 splice enh: qHTS Assay for Enhancers of SMN2 Splice Variant Expression | Potency, µM (doses to about 46.1 µM), for the others: at the highest dose activity change, positive = activation, most hits filed as activators | HEK293 SMN2-luciferase splicing reporter, luminescence, 30-36 h | actives 2.8% (n = 210,000); note: % of control where 0% means no effect; nearly all actives have a fitted effect of over 55% in size
#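 HEK293 cells carry an SMN2 […]–luciferase reporter in which exon 7 inclusion puts luciferase in frame. Cells were plated 10-12 h before compound addition, then incubated 30-36 h at 37C. ONE-Glo luminescence was read; sodium butyrate at 4.5 mM final served as control.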
# Rab9 prom act: qHTS Assay for Rab9 Promoter Activators | actives 2.8% (n = 320,000) | Huh7 Rab9 promoter-luciferase reporter, luminescence, 24 h | AID 485297, 2010 | Potency, µM (doses to about 9.22 µM), inactives show at the highest dose activation, negative = inhibition, actives largely listed as activators; note: % of control where 0% means no effect; nearly all actives have a fitted effect of over 60% in size
#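 Cell-based reporter: Huh7 stable for Rab9 promoter-driven luciferase, plated in reduced-serum medium with 10% FBS at 1500 cells/well, compound-treated 24 h at 37 °C, luminescence read after 10 min reagent.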
# uPA surface inh: qHTS for Inhibitors of Cell Surface uPA Generation; Potency, µM (highest dose often 38.3 µM), for inactives: at the top dose activity change, negative = inhibition, most hits filed as inhibitors; cell surface uPA generation assay, qHTS; actives 0.31% (n = 330,000); active = well fitted inhibition curve with a large enough effect; inconclusive = small, poorly fitted or top-dose-only effect; inactive = no such curve, though single readings can be large or run the other way; tested in mouse RAW 264.7 cells; note: % is set by controls: 0 for no effect and ±100 for the full control effect; nearly all actives have a fitted effect of over 55% in size
# Starred values were filed as active, the others as inactive; ? = inconclusive; . = not tested or not shown; [ ] = dose if it differs, or a comment. Unless noted, calls come from the whole dose curve; as a rule, active = well fitted curve in the direction sought with a large enough effect; inconclusive = small, poorly fitted or top-dose-only effect, or another doubt; inactive = no such curve, though single readings can be large; an effect the other way counts as inactive or inconclusive. Potency is the fitted concentration of half-maximal effect.
SMILES,NPC1 promoter act,FLuc modulator,ELG1 genotoxic,SMN2 splice enh,Rab9 prom act,uPA surface inh
C/C(=N\Nc1nccnc1Cl)c1ccc(O)cc1,17%,?,12%,.,15%,-10%
c1ccc(-c2n[nH]c(-c3ccccn3)n2)nc1,3.5µM*,15µM*,6.5µM*,11µM*,2.8µM*,-1%
O=[N+]([O-])c1ccc(O)c(C=Nc2ccc3nc(-c4ccccc4)[nH]c3c2)c1,?,5.4µM*,?,10%[1.84 µM],3.2µM*,-12%
Oc1cccc(C=NCc2ccccc2)c1O,-1%,0%,-4%,25%,3%,-5%
O=C(NCc1ccco1)Nc1cccc(-c2ccccc2)c1,.,.,.,.,.,-10%
CCOC(=O)N1CCC(N2Cc3cccc(C(=O)Nc4cccc(F)c4)c3C2=O)CC1,-11%,-8%,-13%,-23%,0%,3%
c1ccc(-c2nc(NCC3CCCO3)c3oc4ccccc4c3n2)cc1 (configuration not stated),1%,15µM*,-8%,-16%,-12%,.
Cc1cc(C(=O)COC(=O)c2ccccc2NCCO)c(C)n1CC1CCCO1 (configuration not stated),?,1.5µM*,?,.,?,?
COc1ccccc1OCC(=O)N1CCN(c2ccccc2OC)CC1,.,-2%,.,2%,.,-8%
C#CCOC(=O)Nc1cccn(Cc2c(Cl)cccc2Cl)c1=O,-21%,17µM*,-3%,8%,-6%,-9%
COCCNC(=O)CSc1nc(-c2ccccc2C)nc2c1c(=O)n(C)c(=O)n2C,.,5%,.,.,.,.
O=c1[nH]c2ccccc2nc1-c1ccc(Cl)cc1,?,?,?,.,2.8µM*,-2%
COc1ccc(-c2n[nH]c3c2CN(C(=O)c2ccc(OC)c(OC)c2)CC3)cc1,-32%,2%,-4%,.,-14%,3.2µM*
Cc1cccc(NC(=O)CCNS(=O)(=O)c2ccc3c(c2)CCN3C(=O)C2CC2)c1,.,5%,.,.,.,.
O=C[C@@H]1CCCN1C(=O)[C@@H]1CCCN1C(=O)OCc1ccccc1,.,.,.,0%,.,.
Cc1nn(-c2ccccc2)c(C)c1/C=N/NC(=O)CSc1nnc(-c2ccccc2)n1-c1ccc(Cl)cc1,7%,-3%,-5%,1%,-1%,-4%
CCOc1ccc(NC(=O)CSc2ncc(S(=O)(=O)c3ccc(F)c(C)c3)c(=O)[nH]2)cc1,.,?,.,-4%,.,.
O=C(NNC(=O)c1nn(-c2ccc(F)cc2)ccc1=O)c1ccccc1Cl,-4%,-17%,-5%,.,0%,1%
Cc1ccc(C)c(NC(=O)CN2CCN(C3CCCCC3)C(=O)C2=O)c1,.,-2%,.,.,.,.
Cc1ccc(-n2ncc(C(=O)NCc3ccco3)c2C2CCN(C(=O)OC(C)(C)C)CC2)cc1,.,-3%,.,.,.,.
COc1ccc(CN2C(=O)c3ccccc3C(/C=N\OCc3ccc(F)cc3)C2=O)cc1 (configuration not stated),-2%,21µM*,-7%,-52%,3%,16%
C[C@H]1C=CC(=O)O[C@H]1c1ccccc1,.,.,.,.,.,2.5µM*
Cc1ccccc1NC(=O)c1ccccn1,21%,?,10%,.,20%,3%
COc1ccc(Br)cc1/C=N/NC(=O)C[n+]1ccccc1,-1%,-3%,1%,.,5%,?
CSc1ccc(/C=C/C(=O)c2ccc(O)cc2)cc1,24%,3µM*,?,-3%,?,-18%
SMILES,NPC1 promoter act,FLuc modulator,ELG1 genotoxic,SMN2 splice enh,Rab9 prom act,uPA surface inh
O=C(Nc1ccc(Cl)cc1)Nc1ccc2c(c1)OCO2,1.1µM*,2.1µM*,4.1µM*,.,1.8µM*,-9%
CC1(C)N=C(c2ccc(F)cc2)C(=O)N1CC(=O)Nc1ccccc1Cl,.,-2%,.,-19%,.,.
O=C(Nc1cccn(Cc2c(Cl)cccc2Cl)c1=O)C1CC1,-4%,-12%,-12%,-10%,2%,3%
COC(=O)C1=NN(C(=O)c2ccc(Cl)cc2)C(O)(c2ccccc2)C1 (configuration not stated),-1%,21µM*,1%,-18%,2%,-16%
CCC(=O)N1CCc2cc(S(=O)(=O)NC(Cc3ccccc3)C(=O)NCc3cccc(OC)c3)ccc21 (configuration not stated),.,-8%,.,-2%,.,.
COc1ccc(Nc2nc(N)nc(CSc3nncn3C)n2)cc1,17%,15µM*,21µM*,19%,?,.
Cc1nnsc1C(=O)N/N=C/c1c(F)cccc1Cl,2%,-1%,1%,2%,12%,3%
COc1ccccc1NC(=O)c1cc(=O)c2ccc(C)c(C)c2o1,.,-1%,.,-19%,.,.
COc1ccc(-n2nc(C(=O)NCC(=O)N3CCN(c4ccccn4)CC3)c3ccccc3c2=O)cc1Cl,22%,3µM*,-14%,?,?,1%
COc1cc(NC(=O)Cn2cnc(S(=O)(=O)N3CCC(C)CC3)c2)cc(OC)c1OC,-7%,3%,1%,.,-6%,3%
Cc1ccc(C(=O)Nc2nc3ccc(S(C)(=O)=O)cc3s2)s1,1.8µM*,2.4µM*,16µM*,11µM*,1.4µM*,-10%
Cc1cccc(Nc2nnc(SCC(=O)c3ccc(O)cc3O)s2)c1,-2%,9.5µM*,?,.,5%,11%
Nc1ncnc2c1ncn2[C@@H]1O[C@H](CNS(=O)(=O)c2cc3ccccc3s2)[C@@H](O)[C@H]1O,.,.,5%,.,.,14%
COc1ccc(C)cc1NC(=O)COc1cc(=O)n(C)c2ccccc12,.,-1%,.,-10%,.,.
Clc1ccc(-c2csc(N3CCC(c4ccccc4)C3)n2)cc1 (configuration not stated),3.5µM*,2.7µM*,?,2%,3.5µM*,6%
Cc1cccn2cc(-c3cccc(NC(=O)C(C)C)c3)nc12,.,11µM*,.,?,.,.
CC#CCOC(=O)C1=CCCN(C)C1,.,.,.,12%,.,.
Cc1cc(OCc2cc(C(=O)N(C)C3CCOC3)no2)cc(C)c1Cl (configuration not stated),3.2µM*,6µM*,?,.,1.8µM*,-9%
COc1cccc(NC(=O)CSCn2nnc3c(=O)[nH]c(Cc4ccc(F)cc4)nc32)c1,.,-4%,.,-5%,.,.
Cc1cccc(NC(=O)/C(C#N)=C\c2ccc(C(=O)O)cc2)c1,-6%,?,-9%,-7%,-5%,2%
CC(=O)c1ccc(NC(=O)c2noc3c2CCC3)cc1,0.79µM*,12µM*,-9%,?,?,-6%
Clc1ccc(-n2cccc2/C=N/n2cnnc2)cc1,-3%,0%,2%,-9%,-7%,-6%
